{
  "source": "paper PMC4336329",
  "about": "(PLoS ONE, 2015)",
  "note": "Screen size: about 310,000 compounds; about 14,000 (4.5%) showed an effect of 50% or more. The effect is printed as a negative number. Only a selection was taken, and strong results are over-represented in it overall.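 Also: peak tail current of the secondary pulse compared with the same well before compound.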",
  "data": [
    {"target": "human ether-à-go-go-related gene (hERG) potassium channel (human, UniProt Q12809)", "sequence (Q12809 whole entry, looked up)": "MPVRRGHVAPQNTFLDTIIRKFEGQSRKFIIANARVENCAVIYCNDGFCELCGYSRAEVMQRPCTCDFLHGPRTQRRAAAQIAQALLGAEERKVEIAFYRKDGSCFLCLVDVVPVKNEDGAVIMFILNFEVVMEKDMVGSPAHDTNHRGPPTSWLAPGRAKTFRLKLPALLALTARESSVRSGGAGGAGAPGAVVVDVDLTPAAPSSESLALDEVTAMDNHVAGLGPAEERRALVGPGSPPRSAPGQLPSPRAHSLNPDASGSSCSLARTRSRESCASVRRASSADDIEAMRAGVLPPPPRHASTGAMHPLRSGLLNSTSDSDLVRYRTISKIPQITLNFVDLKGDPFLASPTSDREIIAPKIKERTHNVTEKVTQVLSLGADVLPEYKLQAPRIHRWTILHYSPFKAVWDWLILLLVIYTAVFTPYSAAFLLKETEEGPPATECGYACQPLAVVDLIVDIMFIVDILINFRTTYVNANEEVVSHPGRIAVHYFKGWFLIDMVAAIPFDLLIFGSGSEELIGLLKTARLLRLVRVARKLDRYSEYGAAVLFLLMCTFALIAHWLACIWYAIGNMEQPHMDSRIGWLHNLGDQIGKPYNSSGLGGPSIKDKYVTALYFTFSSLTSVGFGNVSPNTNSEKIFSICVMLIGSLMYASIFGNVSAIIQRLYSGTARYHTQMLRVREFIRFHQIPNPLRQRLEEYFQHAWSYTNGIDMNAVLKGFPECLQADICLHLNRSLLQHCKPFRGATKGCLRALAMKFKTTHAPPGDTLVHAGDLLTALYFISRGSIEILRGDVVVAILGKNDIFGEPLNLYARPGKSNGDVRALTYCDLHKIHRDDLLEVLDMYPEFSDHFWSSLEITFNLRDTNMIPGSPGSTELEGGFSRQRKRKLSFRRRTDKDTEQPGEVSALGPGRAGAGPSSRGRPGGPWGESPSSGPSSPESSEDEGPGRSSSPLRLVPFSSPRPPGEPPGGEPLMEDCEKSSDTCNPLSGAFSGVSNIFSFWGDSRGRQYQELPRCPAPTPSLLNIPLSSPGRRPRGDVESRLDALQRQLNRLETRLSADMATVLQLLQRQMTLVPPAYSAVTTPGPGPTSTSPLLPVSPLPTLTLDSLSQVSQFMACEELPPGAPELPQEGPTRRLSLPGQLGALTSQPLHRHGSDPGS", "assay": "primary screen, population patch clamp on CHO cells stably expressing hERG; higher = less effect of the substance", "units": {"hERG current change (%, negative = inhibition) at 10uM": "%"}, "values": [
      {"smiles": "CN1CCN(c2nc(-c3ccccc3)c3cc(Cl)ccc3n2)CC1", "hERG current change (%, negative = inhibition) at 10uM": -48.1},
      {"smiles": "c1ccc(CCNc2ncnc3ccccc23)cc1", "hERG current change (%, negative = inhibition) at 10uM": -43.2},
      {"smiles": "CCC(C)CCN1C(N(C)C)=NC[C@@H]1CC(C)C", "note": "(stereo partly drawn)", "hERG current change (%, negative = inhibition) at 10uM": -11},
      {"smiles": "CSc1nc(N)n2nc(-c3ccc(Cl)cc3)cc2n1", "hERG current change (%, negative = inhibition) at 10uM": 5.44},
      {"smiles": "CCOc1ccc(NC(=O)COC(=O)CC2CCCCC2)cc1", "hERG current change (%, negative = inhibition) at 10uM": -6.75},
      {"smiles": "CCc1nn(CC(=O)NCCCN2CCN(C)CC2)c(=O)c2cc3sc(C)cc3n12", "hERG current change (%, negative = inhibition) at 10uM": 14.8},
      {"smiles": "CCN(CC)CCCNC(=O)c1cc(Nc2ccc(OC)cc2OC)nc2ccccc12", "hERG current change (%, negative = inhibition) at 10uM": -36.1},
      {"smiles": "Cc1cc(C)nc(NC2=NCC(=O)N2CCc2c[nH]c3ccccc23)n1", "hERG current change (%, negative = inhibition) at 10uM": -2.13},
      {"smiles": "Cl.OC(COc1ccc2c(c1)OCO2)CN1CCc2ccccc2C1", "note": "(stereo not drawn)", "hERG current change (%, negative = inhibition) at 10uM": -28.5},
      {"smiles": "CCCC(c1nnnn1Cc1ccc(F)cc1)N1CCN(CC)CC1", "note": "(stereo not drawn)", "hERG current change (%, negative = inhibition) at 10uM": -53},
      {"smiles": "O=C(Nc1cc(Oc2ccccc2)cc([N+](=O)[O-])c1)C12CC3CC(C1)CC(n1cnc(Cl)n1)(C3)C2", "hERG current change (%, negative = inhibition) at 10uM": 13.9},
      {"smiles": "Cc1cc(=O)n(C2CCS(=O)(=O)C2)[nH]1", "note": "(stereo not drawn)", "hERG current change (%, negative = inhibition) at 10uM": 14.7},
      {"smiles": "COc1ccc(NC(=O)N2CCN(S(C)(=O)=O)CC2)cc1OC", "hERG current change (%, negative = inhibition) at 10uM": -0.713},
      {"smiles": "O=C(CCSc1ccc(F)cc1)Nc1ccc(-n2cnnn2)cc1", "hERG current change (%, negative = inhibition) at 10uM": -26.4},
      {"smiles": "CCN1CCN(c2nc(Nc3ccccc3)nc(N)c2[N+](=O)[O-])CC1", "hERG current change (%, negative = inhibition) at 10uM": -63},
      {"smiles": "Cc1ccc2c(c1)C(=O)N(CCCCO)C2=O", "hERG current change (%, negative = inhibition) at 10uM": 20.1},
      {"smiles": "CCCOc1ccc(CN(CCO)CCO)cc1[N+](=O)[O-].Cl", "hERG current change (%, negative = inhibition) at 10uM": -54.2},
      {"smiles": "C=CCn1c(C)cc(C(=O)COC(=O)c2cncc(Br)c2)c1C", "hERG current change (%, negative = inhibition) at 10uM": -55.9},
      {"smiles": "COc1ccc(N(C)C(=O)c2cc3c(s2)-c2ccccc2S(=O)(=O)C3)cc1", "hERG current change (%, negative = inhibition) at 10uM": -39.9},
      {"smiles": "O=C(C1CCCN(S(=O)(=O)c2cc(Cl)ccc2Cl)C1)N1CCCCCC1", "note": "(stereo not drawn)", "hERG current change (%, negative = inhibition) at 10uM": -62.4},
      {"smiles": "COc1ccc(C(=O)Nc2cc(Cl)ccc2Cl)c(OC)n1", "hERG current change (%, negative = inhibition) at 10uM": -5.79},
      {"smiles": "O=C(N/N=C/c1ccc(-c2ccccc2[N+](=O)[O-])o1)c1cncc(Br)c1", "hERG current change (%, negative = inhibition) at 10uM": -6.97},
      {"smiles": "CC(C)N(Cc1ccccc1)C(=O)C1CCCN(c2ncnc3c2nc2n3CCCCC2)C1", "note": "(stereo not drawn)", "hERG current change (%, negative = inhibition) at 10uM": -44.3},
      {"smiles": "NC(=O)NC(=O)COC(=O)c1cccc(S(=O)(=O)N2CCCCCC2)c1", "hERG current change (%, negative = inhibition) at 10uM": -21.4},
      {"smiles": "COc1cccc(CNC(=O)CCC2CCCN(C(=O)CCC(F)(F)F)C2)c1", "note": "(stereo not drawn)", "hERG current change (%, negative = inhibition) at 10uM": -5.17},
      {"smiles": "Cc1ccccc1Nc1nc(-c2sc(NC(=O)c3ccco3)nc2C)cs1", "hERG current change (%, negative = inhibition) at 10uM": 23.6},
      {"smiles": "CCOc1ccc(OCC(=O)Nc2ccc(S(N)(=O)=O)cc2)cc1", "hERG current change (%, negative = inhibition) at 10uM": -7.32},
      {"smiles": "CS(=O)(=O)N1CCC(C(=O)Nc2ccc3c(c2)OCO3)CC1", "hERG current change (%, negative = inhibition) at 10uM": -7.81},
      {"smiles": "O=c1[nH]c(O)c(C=NC2CCN(Cc3ccccc3)CC2)c(=O)[nH]1", "hERG current change (%, negative = inhibition) at 10uM": -31.6},
      {"smiles": "COC(=O)N(NC(=O)C(O)(c1ccccc1)c1ccccc1)c1ccccc1", "hERG current change (%, negative = inhibition) at 10uM": 9.59},
      {"smiles": "CCc1ccccc1NC(=O)C1CCCN1S(=O)(=O)c1ccc(-c2ccc(=O)[nH]n2)s1", "note": "(stereo not drawn)", "hERG current change (%, negative = inhibition) at 10uM": -54.7},
      {"smiles": "COc1ccc(C(=O)/C=C/NCc2ccc(F)cc2)cc1OC", "hERG current change (%, negative = inhibition) at 10uM": -65},
      {"smiles": "Fc1ccc(Nc2nnns2)cc1", "hERG current change (%, negative = inhibition) at 10uM": 18.2},
      {"smiles": "CCOc1cc(/C=N/NC(N)=O)cc(Br)c1OCc1ccccc1", "hERG current change (%, negative = inhibition) at 10uM": 3.4},
      {"smiles": "Cc1nc2ccc(S(=O)(=O)NCC(=O)NCc3ccc(Cl)cc3)cc2s1", "hERG current change (%, negative = inhibition) at 10uM": 17.4},
      {"smiles": "O=c1[nH]c(CN2CCN(CCO)CC2)nc2ccccc12", "hERG current change (%, negative = inhibition) at 10uM": 21.5},
      {"smiles": "O=C(N/N=C\\c1c(O)ccc2ccccc12)c1ccc(Cn2cccn2)o1", "hERG current change (%, negative = inhibition) at 10uM": 9.2},
      {"smiles": "CCCc1cc(NCCCn2ccnc2)n2nc(C)c(-c3ccccc3)c2n1", "hERG current change (%, negative = inhibition) at 10uM": -74.9},
      {"smiles": "CCOC(=O)CNC(=O)Nc1ccccc1C(=O)OC", "hERG current change (%, negative = inhibition) at 10uM": 15.1},
      {"smiles": "COc1ccc(CCNC(=O)/C(=C/c2cccnc2)NC(=O)c2ccccc2)cc1", "hERG current change (%, negative = inhibition) at 10uM": -47.2},
      {"smiles": "COc1ccc(Nc2cc(C)nc3nc(C)nn23)cc1Cl", "hERG current change (%, negative = inhibition) at 10uM": -55.5},
      {"smiles": "Cc1cc(C(=O)NNC(=O)c2ccccc2[N+](=O)[O-])c(C)o1", "hERG current change (%, negative = inhibition) at 10uM": 11.2},
      {"smiles": "CCOc1c(OC(C)=O)ccc(/C=C/c2ccc3cccc(OC(C)=O)c3n2)c1[N+](=O)[O-]", "hERG current change (%, negative = inhibition) at 10uM": -4.23},
      {"smiles": "CCOC(=O)c1cc(=O)[nH]c2ccccc12", "hERG current change (%, negative = inhibition) at 10uM": 19},
      {"smiles": "CN1/C(=C\\C(=O)CSc2nnc(NCc3ccccc3)s2)C(C)(C)c2ccccc21", "hERG current change (%, negative = inhibition) at 10uM": -13.1},
      {"smiles": "Cc1ccc2nc(N(CCCN(C)C)C(=O)c3ccc(S(=O)(=O)N4CCc5ccccc5C4)cc3)sc2c1.Cl", "hERG current change (%, negative = inhibition) at 10uM": -25.3},
      {"smiles": "CCCn1c(=O)c(C(=O)Nc2ccccc2C(=O)OC)c(O)c2ccccc21", "hERG current change (%, negative = inhibition) at 10uM": 5.91},
      {"smiles": "COc1ccc(NC(C)=O)cc1NC(=O)CN1CCN(CC(=O)Nc2ccc(Cl)cc2)CC1", "hERG current change (%, negative = inhibition) at 10uM": -69.8},
      {"smiles": "COc1cccc(C(=O)Nc2ccccc2F)c1", "hERG current change (%, negative = inhibition) at 10uM": 8.37},
      {"smiles": "Cc1cc(N2CCN(C)CC2)nc2ccccc12", "hERG current change (%, negative = inhibition) at 10uM": -0.28},
      {"smiles": "CCc1nc(SCC(=O)N2CCN(C(=O)c3ccco3)CC2)c2c3c(sc2n1)CCCC3", "hERG current change (%, negative = inhibition) at 10uM": -46},
      {"smiles": "CCOCCCNC(=O)C(NC(=O)c1ccccn1)c1ccc(C)cc1", "note": "(stereo not drawn)", "hERG current change (%, negative = inhibition) at 10uM": -0.00042},
      {"smiles": "Cc1ccc(S(=O)(=O)N2CCOCC2)cc1C(=O)OCCOc1cccc(Cl)c1", "hERG current change (%, negative = inhibition) at 10uM": -9.45},
      {"smiles": "Cc1ccc2c(c1)nnn2C1CCN(CC(=O)Nc2ccc(F)cc2)CC1", "hERG current change (%, negative = inhibition) at 10uM": -65.4},
      {"smiles": "C=CCc1cccc(CNc2nc3ccccc3n2CCC)c1O", "hERG current change (%, negative = inhibition) at 10uM": 5.13},
      {"smiles": "CC(C)C(=O)NC(=S)Nc1ccccc1N1CCN(C(=O)c2ccc(Cl)cc2)CC1", "hERG current change (%, negative = inhibition) at 10uM": -3.55},
      {"smiles": "C=CCOC(=O)C1=C[C@@H](c2cn(C(C)=O)c3ccccc23)C[C@@H](OCc2ccc(CO)cc2)O1", "hERG current change (%, negative = inhibition) at 10uM": -93.5}
    ]}
  ]
}
